From PubChem BioAssay (Tox21) come the findings set out here.

Values without a mark were called inactive. Calls of active or inactive are those of the source. The call rests on the fitted dose curve.
On the % scale 0 is the no-effect control and ±100 the full control effect.

Chain of Acetylcholinesterase (Homo sapiens) (P22303 whole entry, looked up): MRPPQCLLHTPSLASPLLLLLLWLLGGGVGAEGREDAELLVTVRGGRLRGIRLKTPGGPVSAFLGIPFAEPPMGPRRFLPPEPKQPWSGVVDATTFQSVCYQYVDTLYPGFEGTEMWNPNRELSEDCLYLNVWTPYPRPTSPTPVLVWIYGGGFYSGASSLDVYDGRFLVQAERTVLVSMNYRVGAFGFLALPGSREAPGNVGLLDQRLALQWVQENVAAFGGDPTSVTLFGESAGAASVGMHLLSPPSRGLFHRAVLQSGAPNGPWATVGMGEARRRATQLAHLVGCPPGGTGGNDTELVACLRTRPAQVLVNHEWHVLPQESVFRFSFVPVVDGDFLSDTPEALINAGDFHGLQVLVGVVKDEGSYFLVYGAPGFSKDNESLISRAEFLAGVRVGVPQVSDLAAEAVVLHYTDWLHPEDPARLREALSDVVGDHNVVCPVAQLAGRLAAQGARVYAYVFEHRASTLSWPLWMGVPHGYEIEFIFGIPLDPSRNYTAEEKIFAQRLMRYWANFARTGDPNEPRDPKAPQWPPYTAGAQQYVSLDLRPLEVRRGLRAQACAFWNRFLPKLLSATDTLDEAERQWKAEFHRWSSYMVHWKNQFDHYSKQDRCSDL

This assay addresses Acetylcholinesterase (Homo sapiens) (UniProt P22303). The assay can be described thus: Acetylcholinesterase (AChE) small molecule antagonists: enzyme-based qHTS assay with human liver microsomes (AID 1347399). Further: nearly all actives have a fitted effect of over 60% in size. As to conditions: Potency: qHTS inhibition; outcome: qHTS inhibition; series mostly up to 115 µM; activity change, negative = inhibition: at the top concentration. Summed up: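 Recombinant human AChE (50 mU/mL in the enzyme mix) and human liver microsomes (0.25 mg/mL final) were preincubated with compound and NADPH (0.25 mg/mL final) for 30 min at 37 C. Acetylthiocholine/DTNB was then added; thiocholine was read colorimetrically after 10 min at room temperature.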
(qHTS replaces the single test concentration by a dilution series.)
On to `CCCCC(CC)CN1CN(CC(CC)CCCC)CC(C)(N)C1` (stereo not given), for which the “activity change, negative = inhibition” value is -0.168% [at 53 µM].
With `CCCCCCCC(OC)OC`, the “activity change, negative = inhibition” value was 0.332% [at 53 µM].
With `NC(=O)Cc1cccc(C(=O)c2ccccc2)c1N`, the “activity change, negative = inhibition” value was 4.42% [at 53 µM].
On to `CN1C(=O)CC(C)(c2ccccc2)C1=O` (stereo not given), for which the “activity change, negative = inhibition” value was 0.168% [at 53 µM].
Regarding `[O-][n+]1ccccc1SSc1cccc[n+]1[O-]`, the activity change, negative = inhibition is -15.2% [at 23.6 µM].
As for `CCOC(=O)Cn1c(=O)sc2cccc(Cl)c21`, the “activity change, negative = inhibition” value was -2.37%.
Same read-out and setting: to `Cn1c(=O)[nH]c2ncn(C)c2c1=O` belongs 3.51%.
As for `CC1(N)CCC(C(C)(C)N)CC1` (stereo not given), the “activity change, negative = inhibition” value was 1.02%.
As for `C=C(C)C(=O)OCCC(C)OC(=O)C(=C)C` (stereo not given), the “activity change, negative = inhibition” value is 1.3%.
Regarding `O=c1cc(-c2ccccc2)oc2ccccc12`, the Potency entry was “inactive”.
Consider `COc1nccnc1CC(C)C`, for which the “activity change, negative = inhibition” value was 0.487%.
`CC(=O)NS(=O)(=O)c1ccc(N)cc1`: the Potency result was “inactive”.
The same measure, in the same setting: the value for `COc1ccc(C(Cl)=C(c2ccc(OC)cc2)c2ccc(OC)cc2)cc1` was “inactive”.
On the same count and under the same terms, to `CC1(C)[C@@H](O[C@H]2O[C@H](C(=O)O)[C@@H](O)[C@H](O)[C@H]2O[C@@H]2O[C@H](C(=O)O)[C@@H](O)[C@H](O)[C@H]2O)CC[C@]2(C)[C@H]3C(=O)C=C4[C@@H]5C[C@@](C)(C(=O)O)CC[C@]5(C)CC[C@@]4(C)[C@]3(C)CC[C@@H]12` belongs “inactive”.
Turning to `CC(=O)Oc1ccc2c(c1)CC[C@@H]1[C@@H]2CC[C@]2(C)[C@@H](O)CC[C@@H]12`, the “activity change, negative = inhibition” value is 0% [at 53 µM].
